In the library only some 6.7% were active in any assay of this set; here they are far more common.
KB-3-1 tox – KB-3-1 parental cell cytotoxicity; KB-3-1 viability, CellTiter-Glo ATP luminescence, 72 h; Potency, µM (titrated, usually from 46.1 µM), usual class: cytotoxic; 1.4% of 400,000 active; further: on the % scale 0 is the no-effect control and ±100 the full control effect; nearly all actives have a fitted effect of over 60% in size
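Parental KB-3-1 adenocarcinoma cells in phenol-red-free DMEM with 10% FBS were pin-treated with compounds at several concentrations, incubated 72 h at 37 °C, and viability read by CellTiter-Glo luminescence; concentration-effect curves were fitted after normalization.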
PINK1 expr mod – changes PINK1 expression. PINK1 immunofluorescence, high-content cytometry, 24 h. Potency, µM (titrated, usually from 76.6 µM), inactives show at the top dose activation (PINK1 increase), usual class: activators. AID 624263. 0.2% of 410,000 active; active means well fitted activation curve with a large enough effect; inconclusive means small, poorly fitted or top-dose-only effect; cell line not stated here; further: % of control where 0% means no effect; nearly all actives have a fitted effect of over 65% in size
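Compound titrations (5 concentrations, 24 h) on a stable cell line; DMSO and CCCP controls. Endpoint: fixed-cell PINK1 immunofluorescence with mitochondrial, cell and nuclear markers, scanned by microplate cytometer.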
KB-V1 cytotox – kills drug-selected multidrug resistant KB-V1 cells | Potency, µM (highest dose often 46.1 µM), most hits filed as cytotoxic | 3.4% of 400,000 active | KB-V1 MDR cells viability, CellTiter-Glo, 72 h; further: on the % scale 0 is the no-effect control and ±100 the full control effect; nearly all actives have a fitted effect of over 60% in size
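Cytotoxicity via CellTiter-Glo luminescence after 72 h compound exposure at 37 degrees C. Cells: drug-selected KB-V1 line, DMEM phenol-red free plus 10% FBS. Compounds tested at multiple concentrations; normalized data fitted to concentration-effect curves.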
MCF10A rereplic – DNA re-replication induction in MCF 10a cells; MCF 10A DNA re-replication, Hoechst nuclear intensity, 48 h; Potency, µM (series often up to 46.1 µM), for inactives: at the top dose activity, positive = re-replication, most hits filed as activators; 2.9% of 350,000 active; further: % of control where 0% means no effect; nearly all actives have a fitted effect of over 50% in size
SW480 rereplic – induces DNA re-replication in SW480 colon adenocarcinoma cells; SW480 DNA re-replication, Hoechst DNA content imaging, 48 h; Potency, µM (highest dose often 46.1 µM), for inactives: at the top dose re-replication activation, usual class: activators; 1.8% of 340,000 active; AID 624297; further: % of control where 0% means no effect; nearly all actives have a fitted effect of over 55% in size
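Readout is total intensity of Hoechst-stained nuclei, excited at 405 nm and collected at 500-530 nm. Compound treatment lasted 48 hr at 37 C in 5% CO2 before staining.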
Numbers without * were called inactive; i = inactive; ? = inconclusive; · = not tested or not shown; [ ] = dose if it differs, or a comment. Unless noted, the call rests on the fitted dose curve; in most records, active means well fitted curve in the direction sought with a large enough effect; inconclusive means small, poorly fitted or top-dose-only effect, or another doubt; inactive means no such curve, though single readings can be large; an effect the other way counts as inactive or inconclusive. Potency means the concentration at half of the fitted maximal effect.

SMILES	KB-3-1 tox	PINK1 expr mod	KB-V1 cytotox	MCF10A rereplic	SW480 rereplic
CCCCCCCCN1C(=O)[C@H](CC(=O)NCc2cccc(C(F)(F)F)c2)C[C@@]2(C(=O)OC)CCCCC=C12	?	5%	16µM*	·	·
CCc1ccccc1CC1CN(Cc2ccccc2)Cc2ccccc2N1c1ccc(OC)cc1 (configuration not stated)	i	·	i	·	·
CC(C)(C)c1ccc(Cn2nnc3c(=O)[nH]c(C4CCN(C(=O)c5ccco5)CC4)nc32)cc1	?	-1%	i	13%	-3%
O=C1c2c(-c3ccc(Br)cc3)noc2CCN1Cc1cn(Cc2ccccc2)nn1	i	·	?	·	·
CC1=C(C(=O)N2CCN(c3cccc(C)c3C)CC2)C2(CCCCC2)OC1=O	·	-1%	·	·	·
COc1cccc(-c2ccc(O)c(CNC(c3ccccc3)c3ccc(Cl)cc3)c2)n1 (configuration not stated)	·	0%	·	·	·
O=C(NCc1ccco1)C(c1ccccc1)N(CC1CCCO1)C(=O)Cn1nnc2ccccc21 (configuration not stated)	i	1%	21µM*	-4%	?
CNc1ccccc1C(=O)N1CCc2c([nH]c3ccccc23)C1=O	·	-1%	·	·	·
Cc1[nH]n(-c2ccccc2)c(=O)c1N=Nc1c(O)cc(S(=O)(=O)N(C)C)c2ccccc12	?	4%	i	-38%	5.8µM*
COc1ccc(-c2cn3cc(Cl)ccc3n2)cc1OC	i	1%	16µM*	18%	4%
CNc1nc2c(-c3ccc(Cl)cc3)nnn2c2ccccc12	i	-1%	i	?	6%
N#C/C(=C\c1cn(CCOc2ccccc2)c2ccccc12)C(=O)NCC1CCCO1 (configuration not stated)	i	4%	6.5µM*	19%	?
CC(C)[C@@H](CSc1ccccc1)N1CCN(Cc2ccccc2)CCC1=O	i	0%	?	15%	10%
COc1ccc(CN2CCC3CC2c2cc(-c4cccc(C)c4)ccc23)cc1 (configuration not stated)	i	?	i	9.2µM*	?
COc1ccc(/C=C/C(=O)OCC(=O)N2CCCC2)c(OC)c1	i	-2%	12µM*	2%	-3%
CCn1nnc(-c2ccccc2NC(=O)c2cc(OC)c(OC)c(OC)c2)n1	i	0%[38.3 µM]	i	?	15µM*
CC[C@@H]1C(c2ccc(F)cc2)=NN(c2ccc(Br)cc2)[C@H]1C(=O)N1CCOC1=O	i	6%	i	16µM*	0.58µM*
Brc1ccc(C2Nc3cccc4cccc(c34)N2)cc1	i	3%	i	-24%	?
Cc1cc(=O)[nH]c2c1c(C)nn2C1CCOC(C)(C)C1 (configuration not stated)	i	3%[38.3 µM]	i	-6%	6.5µM*
Cc1nc2c3cc(F)ccc3n(Cc3ccccc3)c2s1	16µM*	6%	?	19%	?
N#Cc1ccc(/C=C\c2nccc3c2[nH]c2ccccc23)cc1	i	?	i	?	2.1µM*
CCCn1c(NC(=O)c2ccccc2Br)nc2ccccc21	?	1%	9.2µM*	?	25%
Cc1cccc(C2=NN(c3ccccc3)[C@H](CO)[C@H]2c2ccc(F)cc2)c1	i	-1%	i	?	5.2µM*
CC(OC(=O)c1snc(C(=O)NC2CCCCC2)c1N)C(=O)NC1CCCCC1 (configuration not stated)	i	24%	?	21µM*	?
C=CCC[C@H](Cc1ccc(F)cc1)C(=O)OC[C@@H](Cc1c[nH]c2ccccc12)NC(=O)[C@@H](CC=C)CC(=O)N[C@@H](CO)Cc1ccccc1	?	5%	i	18µM*	?
SMILES	KB-3-1 tox	PINK1 expr mod	KB-V1 cytotox	MCF10A rereplic	SW480 rereplic
Cc1cc(C)c2sc(N(Cc3cccnc3)C(=O)CCS(=O)(=O)c3ccccc3)nc2c1	i	-2%	i	·	·
Cc1ccc(C(=O)Nc2nccc(-c3cccs3)n2)cc1	i	-1%	i	2%	-1%
C/C(=N\Nc1nc2ccccc2[nH]1)c1ccc(C)o1	i	0%	?	8%	0%
COC(=O)c1cc2occc2n1Cc1nc(-c2ccccc2)oc1C	i	0%	i	·	·
Cn1c(=O)c(-c2cccc(Cl)c2)nc2cncnc21	·	0%	·	·	·
COc1ccccc1-c1c(C(F)(F)F)oc2cc(OCC(=O)Nc3ccccc3C(F)(F)F)ccc2c1=O	i	13%	i	4%	-1%
Oc1c(CNc2ccccc2)cc(COCc2ccccc2)c2cccnc12	i	1%	i	8%	0.46µM*
COCCOC(=O)C1=C(C)OC(N)=C(C#N)C1c1cc2cccc(C)c2nc1Cl (configuration not stated)	i	5%	i	23µM*	4%
COc1ccc(C2NC(=O)c3ccccc3N2)cc1OC (configuration not stated)	i	0%	i	?	-7%
Cc1sc2ccccc2[n+]1CCCC[n+]1c(C)sc2ccccc21	i	1%	i	·	·
CN(C1CCCCC1)S(=O)(=O)c1ccc(=S)[nH]c1	i	-1%	15µM*	2%	-9%
Cc1ccc2[nH]cc(/C=C/c3cc[n+](C)cc3)c2c1	0.92µM*	3.5µM*	i	?	8.2µM*
CN(C)c1ccc(C(=O)/C=C/c2ccc(Br)cc2)cc1	i	?	i	5%	?
Cn1nnnc1Sc1ncnc2scc(-c3ccccc3C(F)(F)F)c12	16µM*	0%	?	79%	?
COCCNC(=O)CSc1nc2cc3c(cc2c(=O)n1CCCCCC(=O)NCCc1ccc(OC)c(OC)c1)OCO3	·	3%	·	·	·
Cc1ccc(-n2nc3ccc(NC(=O)c4cccc([N+](=O)[O-])c4C)cc3n2)cc1	i	0%	?	13µM*	?
O=C(CCl)Nc1cccc(S(=O)(=O)N2CCCCCC2)c1	16µM*	-1%	23µM*	?	13µM*
CC(CCc1ccccc1)NC(=S)NC(=O)c1ccco1 (configuration not stated)	i	1%	?	5%	0%
COc1ccc(CNS(=O)(=O)c2ccc(-c3cc(C)no3)cc2)cc1	i	4%	i	4%	?

Bioassay records as filed in PubChem BioAssay.
